Screening results deposited in PubChem BioAssay by several laboratories.
AI-2 QS modul – modulates the Vibrio harveyi AI-2 quorum sensing system | Vibrio harveyi JMH597 AI-2 luminescence/OD600 ratio, 9 h; hits give low values; strain lacks LuxN and CqsS sensors; 0 = neutral-control median | AID 2094 | 0.4% of 300,000 active | activity change, % at 7.5 µM; in the data active = activity change below about -75%, passing the limit was not always enough; inconclusive = no clear call, values can overlap the other calls;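 note: luminescence divided by OD600 gain over 9 h not by final OD600 alone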
HSP90 inh – HSP90 refolding inhibition in rabbit reticulocyte lysate | luciferase refolding luminescence, 3 h | inhibition, % at 5.6 µM | 0.91% of 290,000 active | AID 1789;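 active = inhibition above the screen-wide mean plus 3 SD, computed separately per campaign, cut at about 16% in these data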;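 note: inhibitors lower the luminescence because luciferase stays unfolded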
PG9 binder – small molecules binding HIV-1 gp120 antibody PG9 | TR-FRET gp120-PG9 antibody binding | inhibition, % at 6.7 µM | 0.43% of 360,000 active; in the data active = inhibition above about 8.5%
HSF1 inh – HSF1 inhibition | NIH3T3-HGL HSE-luciferase, MG132-induced, luminescence 8 h; hits give low values | activity change, negative = inhibition, % at 7.5 µM (by protocol) | 0.77% of 300,000 active | AID 2098;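 active = more than half of replicate wells show activity change below -50%, luminescence cut by over half; inconclusive = some wells, but at most half, below -50%; inactive = no replicate well below -50%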;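 note: luciferase reports HSF-1 transcriptional activity via heat shock element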
SMARCA2 activ – activators of SMARCA2 function; MG213 cells, MMTV-luciferase reporter, dexamethasone, overnight; activation, % at 9.1 µM; 1% of 370,000 active; in the data active = activation above about 7.8%
GAA850 FXN act – increases GAA850 frataxin promoter reporter activity. HEK293 lucGAA850 FXN promoter luciferase reporter, 24 h; percent of 10 µM SAHA response. activation, % at 6 µM. 0.56% of 360,000 active. AID 540364;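 active = activation above the average of all compounds screened plus 3 SD, cutoff fixed separately per campaign, cut at about 7.5% in these data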
A number is an active result; 0 = inactive; ? = inconclusive; - = no result given. Sampled rows, rich in hits. Any-hit rate of the full collection: about 3.4%.

SMILES	AI-2 QS modul	HSP90 inh	PG9 binder	HSF1 inh	SMARCA2 activ	GAA850 FXN act
CCCCn1c(SCC(=O)c2ccc(OC)c(OC)c2)nc2cc(S(N)(=O)=O)ccc21	0	0	0	0	0	0
O=C(O)c1cc(-c2cccc3ccccc23)nc2ccccc12	0	0	0	-88	0	0
CCN(c1ccccc1)S(=O)(=O)c1ccc(NC(=O)c2nc(S(C)(=O)=O)ncc2Cl)cc1	0	0	-	0	-	0
Cc1ncc(CO)c(/C=N/NC(=S)Nc2ccc(Cl)c(Cl)c2)c1O	-210	0	0	0	0	0
CCc1ccc(N(CC(=O)NCc2ccco2)C(=O)CCC(=O)Nc2ccccn2)cc1	0	0	0	0	0	0
O=C(Nc1ccc2c(c1)OCCO2)c1coc2ccccc2c1=O	0	0	0	-52	0	0
S=c1[nH]nc(-c2cnccn2)n1-c1ccccc1	0	0	0	-67	0	0
CCc1ccc(Nc2ccc3nonc3c2[N+](=O)[O-])cc1	0	-	0	0	0	0
O=C(c1ccc(F)cc1)C1CCN(CCCn2c(=O)[nH]c3ccccc32)CC1	-	-	0	-	0	-
Cc1cccc(CSc2cn(CC(=O)N3CCOCC3)c3ccccc23)c1	0	0	0	0	0	0
O=C(OCc1cn(Cc2ccccc2F)nn1)N1CCCC1	-	-	-	-	0	-
COC(=O)C1=C(C)N(Cc2ccccc2C(F)(F)F)C(=NCc2ccccc2C(F)(F)F)NC1c1ccc(C(F)(F)F)cc1 (stereo unspecified)	-	-	0	-	0	-
O=C(OCC(=O)N1CCCCC1)c1c[nH]c2ccccc12	-	-	0	-	7.8	0
COc1ccc(C)cc1NC(=O)C(=O)NNC(=O)COc1ccc(Cl)cc1	0	0	0	-85	0	0
C[C@@H]1ON(C)[C@H]2C[C@H]3c4[nH]c5c(-c6ccc(C(F)(F)F)cc6)cccc5c4CCN3C(=O)[C@@H]12	-	-	0	-	0	-
COc1ccc(C(C(=O)NC2CCCC2)N(CC2CCCO2)C(=O)Cn2nnc(-c3ccc(C)o3)n2)cc1 (stereo unspecified)	0	0	0	0	0	0
COc1ccccc1C(=O)OCC(=O)c1cccc([N+](=O)[O-])c1	0	0	0	-76	0	0
C=CCN=C1NC(c2ccc(C(F)(F)F)cc2)C(C(=O)OC)=C(C)N1C (stereo unspecified)	-	-	0	-	0	-
COc1cccc(C(c2sc3nc(C)nn3c2O)N2CCN(C(=O)c3ccco3)CC2)c1 (stereo unspecified)	0	0	0	-84.7	0	0
Cc1ccccc1NC(=O)c1ccc2c(c1)OCCO2	0	0	0	-65.5	0	0
CC(C)(C)OC(=O)NCc1cc2c(cc1/C=C/S(=O)(=O)NC1CCCC1)OCO2	-	-	-	-	0	-
Cc1cc(C(=O)N2CCC2(C)C(=O)NCc2cccc3ccccc23)nn1C (stereo unspecified)	-	-	0	-	0	0
Cc1cc(S(=O)(=O)c2ccc([N+](=O)[O-])cn2)ccc1Br	0	-	0	0	0	0
O=C(OC12CCCN(C1)/C(=C/c1ccc(Cl)cc1)C2)C1CCCC1 (stereo unspecified)	-	-	-	-	0	-
Cc1cc(/C=C2\Cc3ccccc3C2=O)c(C)n1-c1ccccc1	0	0	0	-75	0	0
SMILES	AI-2 QS modul	HSP90 inh	PG9 binder	HSF1 inh	SMARCA2 activ	GAA850 FXN act
O=C(N[C@H](C(=O)N1CCC[C@H]1C(=O)NCc1ccccc1)c1ccccc1)C1CCCC1	-	-	0	-	0	-
O=C(C1CCCN1S(=O)(=O)c1cccc([N+](=O)[O-])c1)N1CCN(c2ccccc2)CC1 (stereo unspecified)	-	-	-	-	0	-
COc1ccc(N=Nc2n(C)c3ccccc3[n+]2C)cc1	0	79	-	0	-	-
Cn1cc(S(=O)(=O)Nc2ccc3c(c2)OCCO3)cn1	0	0	0	-62	0	0
CC(C)(C)OC(=O)NCCc1nnc(S(=O)(=O)Cc2ccc(Cl)cc2Cl)o1	-89	0	0	0	0	0
COC(=O)c1cc2c(c3c4ccccc4n(S(=O)(=O)c4ccc(OC)cc4)c13)C(=O)N(Cc1ccco1)C2	-	-	0	-	0	-
CC(=O)c1cccc(NC(=S)NCc2ccccc2)c1	0	0	0	0	0	0
COc1ccc(-n2c(C)cc(=O)c3c2CC(C)(C)CC3=O)cc1	0	0	0	0	7.9	0
NS(=O)(=O)c1ccc(NN=C2CCCCC2)c([N+](=O)[O-])c1	0	0	0	0	7.8	0
CCOc1ccc(CNCCCSc2ncccn2)cc1OC	0	0	0	-68	0	0
